Cycloheximide cs: counter-screen for Shiga toxin inhibitors: cycloheximide protein synthesis inhibition | cell reporter, cycloheximide protein synthesis inhibition counterscreen | max response, % | 12% of 300,000 active | AID 2314; in the data active = max response mostly above about 13%, no sharp cut-off; inactive = mostly below about 14%; also: read at 38.3 µM for the half of the compounds with a filed dose
Shiga toxin inh: Shiga toxin inhibition | inhibition, % at 38.7 µM | Vero cells, Shiga toxin protein synthesis inhibition reporter | 9.2% of 290,000 active; in the data active = inhibition mostly above about 28%, no sharp cut-off; inactive = mostly below about 43%
SARS PLpro yeast: blocks SARS-CoV papain-like protease in a yeast assay | AID 485353 | Potency, µM (titrated, usually from 32.9 µM), actives largely listed as activators | 0.19% of 330,000 active | S. cerevisiae expressing SARS-CoV PLpro, growth rescue; calls by dose curve; also: nearly all actives have a fitted effect of over 55% in size
NS1 inh: blocks influenza NS1 protein function; Potency, µM (series often up to 46.1 µM); 0.4% of 270,000 active; calls by dose curve; also: actives are rising curves; nearly all actives have a fitted effect of over 50% in size
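In this qHTS, NS1 from influenza A is expressed in budding yeast, where it slows growth. Cells are switched from glucose to 2% galactose medium (pH 6.0, -URA), treated with compound, and growth recovery is read at OD600.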
Pf growth 48h: P. falciparum growth inhibition at 48 hours (one generation); P. falciparum luciferase growth in erythrocytes, 48 h; Potency, µM (titrated, usually from 28.7 µM), hits mostly inhibitors; 5.9% of 310,000 active
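Growth was read as firefly luciferase luminescence after a 48 h, 37 C, 5% CO2 exposure of compounds to reporter-bearing P. falciparum cultures (0.1% parasitemia, 2% hematocrit final) in Albumax-supplemented RPMI 1640.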
Pf growth 96h: P. falciparum growth inhibition at 96 hours | P. falciparum luciferase reporter growth, 96 h | Potency, µM (series often up to 28.7 µM), hits mostly inhibitors | 6.9% of 320,000 active
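Two parasite generations (96 h, 37 C, 5% CO2) of compound exposure in infected erythrocytes (0.05% parasitemia, 2% hematocrit). Luciferase-reporter P. falciparum; decreased luminescence indicates inhibited growth, aimed at apicoplast-acting delayed death.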
A number is an active result; i = inactive; ? = inconclusive; nt = not tested or not shown; [ ] = remark or other dose. Compounds with a hit are over-represented: about 21% of the library has one in this group of screens. Unless noted, calls follow the shape of the dose curve; as a rule, active = well fitted inhibition curve with a large enough effect; inconclusive = small, poorly fitted or top-dose-only effect, or another doubt; inactive = no such curve, though single readings can be large or run the other way.

SMILES	Cycloheximide cs	Shiga toxin inh	SARS PLpro yeast	NS1 inh	Pf growth 48h	Pf growth 96h
CCc1ccccc1NC(=O)CCS(=O)(=O)c1ccc(OC)cc1	i	i	i	i	i	i
Cc1cccc(CNC(=O)C2CCC(=O)N(C3CC3)C2)c1 (stereo not given)	i	i	i	i	i	i
CSc1ccc(N=Nc2c(C)[nH]n(C)c2=O)cc1	46	67	i	i	?	?
COc1ccc(NC(=O)COc2cccc3c2CCN(C)C3=O)c(OC)c1	i	i	i	i	?	?
O=C(NC(=S)NC(CO)Cc1ccccc1)c1ccc(F)cc1 (stereo not given)	19	51	i	i	i	i
COC(=O)C1=C(N)N(c2ccccc2F)C2=C(C(=O)CC(C)(C)C2)C1c1ccc(OC)c(OC)c1 (stereo not given)	i	i	i	i	i	?
O=C(O)c1ccc2nc(-c3cc4cccc(O)c4oc3=O)[nH]c2c1	nt	nt	i	nt	i	i
COc1cc(-c2nc3ccccn3c2/N=C/c2ccccc2)ccc1O	i	i	i	i	i	i
O=C(COc1ccccc1Cl)N1CCCC(N2CCN(c3ccc(F)cc3)CC2)C1 (stereo not given)	i	i	i	i	11.7µM	8.28µM
CCOCCCNC(=O)c1cn(C)c2ccc(S(=O)(=O)N3CCCC3)cc2c1=O	i	i	i	i	i	6.6µM
CCOC(=O)C1=NN(c2ccccc2)C2=NC(C)=C(C(=O)OC)C(c3ccc(C)cc3)N12 (stereo not given)	i	i	i	i	i	?
COc1ccc2nc(NC(=O)C3CC(=O)N(c4ccc5c(c4)OCCO5)C3)sc2c1 (stereo not given)	nt	nt	i	nt	?	?
c1ccc(Cn2nnc(-c3ccccc3)n2)cc1	35.3	94.2	i	i	i	i
COc1ccccc1NC1=C(NC(C)=O)C(=O)c2ccccc2C1=O	i	i	i	i	3.7µM	?
CC1CCc2nc(NC(=O)c3cc(C(C)(C)C)nn3C)sc2C1 (stereo not given)	i	i	i	i	?	8.3µM
CCC(=O)Nc1ccc(NC(=O)CSc2nnnn2C(C)C)cc1	i	i	i	i	i	i
CCCCCCCSc1nnc(-c2ccccc2N)c(=O)[nH]1	i	i	i	nt	i	?
CCC(C(=O)OCc1csc(CC(=O)Nc2ccccc2C)n1)c1ccccc1 (stereo not given)	nt	nt	i	nt	12µM	?
NC(=O)C1CCN(C(=O)CCSCc2ccccc2)CC1	24	i	?	i	?	?
CN(C)S(=O)(=O)c1cccc(-c2nn(-c3ccccc3)cc2/C=C2\SC(=S)NC2=O)c1	i	i	i	nt	4.7µM	2.6µM
Cc1ccc2c(c1)c1cccc3c1n2CCN3CCC(N)=O	34	190	i	i	i	?
Cc1ccc(C(=O)Nc2ccc3c(c2)OCCO3)o1	31	i	i	i	nt	i
CC1(C)Cc2c(c(=S)nc(-c3ccccc3)n2CCOCCO)CO1	i	i	i	i	i	i
COCc1cc(=O)[nH]c(SCCS(=O)(=O)c2ccc(C)cc2)n1	i	i	i	i	2.3µM	i
CCc1ccc(NC(=O)CO/N=C(\C)c2cc3ccccc3o2)cc1	i	i	i	i	i	i
SMILES	Cycloheximide cs	Shiga toxin inh	SARS PLpro yeast	NS1 inh	Pf growth 48h	Pf growth 96h
COc1ccc(C2=NN(S(C)(=O)=O)C(c3cccs3)C2)cc1OC (stereo not given)	44	66	i	i	i	?
C=CCc1cccc2cc(C(=O)NCCOC)c(=O)oc12	i	i	i	i	i	?
CC(C)N(C(=O)COC(=O)c1ccc(O)cc1)C(C)C	i	i	i	i	i	i
COc1c(C)c2c(c(O)c1CC=C(C)CCC(=O)OCCN1CCOCC1)C(=O)OC2	i	i	nt	nt	9.5µM	i
CCOc1cccc(C(=O)NNC(=O)CCC(=O)O)c1	i	i	i	i	i	i
CC(=O)NCCC(=O)Nc1cc(S(=O)(=O)N2CCOCC2)ccc1Oc1ccccc1	i	i	i	i	i	11.7µM
CC(CN1CCOCC1)OC(=O)c1cccc(Br)c1 (stereo not given)	i	i	i	i	nt	i
Cc1ccccc1NC(=O)Nc1ccc2c(c1)CCC2	28	104	?	i	i	i
CCOC(=O)c1sc(NC(=O)c2c(CC)noc2C)nc1C	nt	nt	i	nt	?	?
CCOC(=O)Oc1ccc2c(=O)c(Oc3cccc(C)c3)coc2c1	21	i	i	i	i	i
COc1ccc(N(Cc2cc(=O)[nH]c3ccccc23)C(=O)CCl)cc1	i	nt	i	i	?	i
Cc1ccc(NS(C)(=O)=O)c(C(=O)c2ccccc2)c1	i	i	i	i	nt	i
COc1ccc(NC(=O)CN(C)C(=O)c2c(C)nn(Cc3ccc(C)cc3)c2Cl)cc1	nt	nt	i	nt	?	?
CCOc1ccccc1-c1n[nH]c(=S)o1	i	i	i	i	nt	i
O=C(Cn1cnc2ccccc2c1=O)NCCCN1CCCC1=O	nt	nt	i	nt	i	i
COc1ccc(OC)c(-c2csc(NC(=O)C3COc4ccccc4O3)n2)c1 (stereo not given)	i	i	i	nt	i	i
O=C1CSC(c2c(F)cccc2Cl)N1c1cccc(F)c1 (stereo not given)	i	i	i	i	?	11.7µM
COc1ccccc1NC(=O)CSc1ccc(-c2ccc(-n3ccnc3)cc2)nn1	nt	nt	nt	nt	12µM	?
COC(=O)C1=CN(c2cccc(Cl)c2)C=C(C(=O)OC)C1c1cccc(OC)c1	i	i	i	i	11.7µM	i
CCOc1nsc(OCC)n1	i	i	i	i	i	i
Cc1ccc(CNC(=O)Cn2cccc2C(=O)c2ccccc2C)cc1	i	i	i	nt	i	i
O=C(NCc1ccncc1)c1ccccc1Nc1ccc(SC(F)F)cc1	i	i	i	i	?	?
C/C(=N\Nc1nc(C)cc(-c2ccccc2)n1)c1ccc(O)cc1	21	26	i	i	?	i
Cc1cc(C)n(-c2nc(NCC3CCCO3)c3c4c(sc3n2)COC(C)(C)C4)n1 (stereo not given)	27.5	i	i	i	nt	2.33µM
Cc1cc(OCC(=O)NC(Cc2ccc(Cl)cc2)C(=O)O)c2c(C)cc(=O)oc2c1 (stereo not given)	i	i	i	i	i	i
SMILES	Cycloheximide cs	Shiga toxin inh	SARS PLpro yeast	NS1 inh	Pf growth 48h	Pf growth 96h
COc1ccc(NC(=O)C2CCN(S(=O)(=O)c3ccc(C)cc3)CC2)cc1OC	i	i	i	i	i	5.22µM
Cc1ccc(SC[C@H](Cc2ccccc2)N2CCN(C)CCC2=O)cc1	i	i	i	i	12µM	?
COc1cccc(C(=O)N=c2sc3cc(S(C)(=O)=O)ccc3n2C)c1	28	80	i	i	i	13µM
Cc1ccc2c(c1)c1c(n2CC(O)CN2CCCCCC2)CCCC1 (stereo not given)	i	i	i	i	8.3µM	i
CC(C)(C)n1nnnc1C(c1cccs1)N(Cc1ccccc1)Cc1cccnc1 (stereo not given)	i	i	i	i	?	i
COc1ccc2oc(=O)c(-c3nnc(NCc4ccco4)s3)cc2c1	31	63	i	i	i	i
COc1cc(-c2nc(-c3ccc(NC(=O)c4ccc(Br)o4)cc3)no2)cc(OC)c1OC	36	i	i	i	nt	?

Screening data deposited in PubChem BioAssay by National Center for Advancing Translational Sciences (NCATS).
